Assay results from PubChem BioAssay (Tox21).
Records with an inconclusive call do not appear. Entries that show only a call come without a potency. A number with no mark means an inactive call. Calls of active or inactive are those of the source. Calls come from the whole dose curve; as a rule, active = well fitted cell-killing curve with a large enough effect in the repeat runs; inconclusive = weak or mixed curves, or effect the other way; inactive = flat fitted curve, though single readings scatter.

Experiment: qHTS RealTime-Glo MT Cell Viability Assay in HepG2 cells - 0 hour (AID 1224889); note: nearly all actives have a fitted effect of over 50% in size
Conditions: RealTime-Glo luminescence; series mostly up to 76.8 µM
Excerpt: U.S. Tox21 Program National Center for Advancing Translational Sciences [NCATS] NIH Chemical Genomics Center [NCGC] U.S. Environmental Protection Agency [EPA] National Institutes of Environmental Health Sciences [NIEHS] National Toxicology Program [NTP] U.S. Food and Drug Administration [FDA] Tox21 Assay Overview: Measure of cell viability is critical in the cell-base assay. Analysis of cell viability is necessary for the characterization of cell responses to cytotoxic drugs and environmental stress. A RealTime-Glo MT Cell Viability Assay to monitor cell viability in real time of continues cell culture during 40 hours of compound treatment was used to screen Tox21 10K library compounds in HepG2 cells. The RealTime-Glo MT Cell Viability Assay is a nonlytic, homogeneous, bioluminescent method to measure cell viability in real time using a simple, plate-based method. The assay involves adding NanoLuc luciferase and a cell-permeant prosubstrate to cells in culture. Viable cells reduce the proprietary prosubstrate to generate a substrate for NanoLuc luciferase. This substrate diffuses from cells into the surrounding culture medium, where it is rapidly used by the NanoLuc Enzyme to produce a luminescent signal. The signal correlates with the number of viable cells, making the assay well suited for cytotoxicity studies.
Tox21 Assay Protocol Summary: The mixture of HepG2 cell suspension and reagents were dispensed at 600cells/6 ul/well in 1536-well tissue culture treated black solid bottom plates using a Multidrop dispenser. After the assay plates were incubated at a 37 C/5% CO2 incubator for 5 hours, 23 nL of compounds dissolved in DMSO, positive and negative controls was transferred to the assay plate by a pintool work station. The plates were incubated at 37 C for 40 hours. The luminescence intensity were measured at 0h, 8h, 16h, 24h, 32h and 40h time points using ViewLux plate reader during compound treatment.

Compound | Potency | activity change, negative = cytotoxicity
CCCCCCCCc1ccc(S(=O)(=O)O)cc1 | inactive | 
C[C@@H]1CN(c2c(F)c(N)c3c(=O)c(C(=O)O)cn(C4CC4)c3c2F)C[C@H](C)N1 |  | 5.84% [at 15.8 µM]
c1ccc(CN(CC2=NCCN2)c2ccccc2)cc1 | inactive | 
CCOC(=O)NCCC[Si](OCC)(OCC)OCC | inactive | 
COc1nc(C)nc(NC(=O)NS(=O)(=O)c2ccccc2OCCCl)n1 | inactive | 
O=C(CCCl)NCc1ccccc1 | inactive | 
COc1cc(C)ccc1C(C)C | inactive | 
O=C(O)c1ccccc1Nc1cc(Cl)ccc1C(=O)O |  | -2.93% [at 15.8 µM]
CCCCCCCCCC#N | inactive | 
CC1=C2[C@H](/C=C(\C)C(=O)O)CC[C@@H](C)[C@H]2CC1 | inactive | 
OCc1ccccc1O | inactive | 
Cc1c[nH]c(=S)[nH]c1=O | inactive | 
CCC(=O)O[C@]1(C(=O)SCF)[C@H](C)C[C@H]2[C@@H]3C[C@H](F)C4=CC(=O)C=C[C@]4(C)[C@@]3(F)[C@@H](O)C[C@@]21C | inactive | 
CN1C(=O)CC(c2ccccc2)C1=O (stereo not given) | inactive | 
O=C(O)CN(CCN(CC(=O)O)CC(=O)O)CCN(CC(=O)O)CC(=O)O |  | -4.51% [at 15.8 µM]
NC1=NCC2c3ccccc3Cc3ccccc3N12 (stereo not given) | inactive | 
Cc1c(-c2ccccc2)oc2c(C(=O)OCCN3CCCCC3)cccc2c1=O | inactive | 
FC(F)(F)C(F)(F)C(F)(F)C(F)(F)C(F)(F)C(F)(F)C(F)(F)C(F)(F)Br | inactive | 
CCCCCCCCOC(=O)CCCCCCCCC(=O)OCCCCCCCC | inactive | 
CC1(C)S[C@@H]2[C@H](NC(=O)C(C(=O)O)c3ccccc3)C(=O)N2[C@H]1C(=O)O (stereo not given in full) | inactive | 

Compound | Potency | activity change, negative = cytotoxicity
FC(F)(F)C(Cl)(Cl)Cl | inactive | 
COc1ccccc1OCC(O)COC(N)=O (stereo not given) | inactive | 
Cc1ccc(C(C)C)cc1O | inactive | 
O=c1oc2c(O)c(O)cc3c(=O)oc4c(O)c(O)cc1c4c23 |  | 0.919% [at 15.8 µM]
COc1cc2c(cc1N)oc1ccccc12 | inactive | 
CN(C)CC[C@@H](c1ccc(Cl)cc1)c1ccccn1 | inactive | 
Cc1nnc(SCC2=C(C(=O)O)N3C(=O)[C@@H](NC(=O)Cn4cnnn4)[C@H]3SC2)s1 | inactive | 
CC(C)NCC(O)COc1ccc(CCOCC2CC2)cc1 (stereo not given) | inactive | 
CCCCC(CC)COC(=O)COc1cc(Cl)c(Cl)cc1Cl (stereo not given) | inactive | 
CN1CCN(N)CC1 | inactive | 
CC(=O)N(CC(O)CN(C(C)=O)c1c(I)c(C(=O)NCC(O)CO)c(I)c(C(=O)NCC(O)CO)c1I)c1c(I)c(C(=O)NCC(O)CO)c(I)c(C(=O)NCC(O)CO)c1I (stereo not given) | inactive | 
OCCN1CCN(CCO)CC1 | inactive | 
CC(C)C(=O)OC/C=C/c1ccccc1 | inactive | 
C=CC1CO1 (stereo not given) | inactive | 
Cc1c(N)cccc1N | inactive | 
O=C1CCN(c2ccccc2)N1 | inactive | 
CCN(CC)CC1CCCCN1CC(=O)N1c2ccccc2C(=O)Nc2cccnc21 (stereo not given) | inactive | 
CCN[C@H]1CN(CCCOC)S(=O)(=O)c2sc(S(N)(=O)=O)cc21 | inactive | 
OCC(CBr)(CBr)CBr | inactive | 
CN1[C@@H]2CC[C@H]1CC(OC(=O)c1c[nH]c3ccccc13)C2 (stereo not given in full) | inactive | 
